The panel holds about 83,000 compounds, 20% with a hit somewhere; the sample as a whole holds those more often.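 Single-concentration screen, 48 h exposure, 96-well plates. Endpoint: percent growth. Below 10 = active.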 Unmarked numbers belong to inactive results. Activity calls are given as the source filed them.
test system: HL-60(TB) leukemia; assay: NCI-60 one-dose screen, 48 h (100 = growth as untreated, 0 = no growth, -100 = all killed); details: 10 µM unless noted

Row | Compound | growth
1 | CCc1nnc(NC(=O)c2nnn(-c3ccccc3)c2-c2ccco2)s1 | 79.9%
2 | Nc1cccc(-c2ccc(COc3ccc(CC4SC(=O)NC4=O)cc3)cc2)c1 (stereo unspecified) | 43.4%
3 | CCN(CCCCCCN1CC(=O)N(CCCCCCN(CC)Cc2ccccc2OC)CC1=O)Cc1ccccc1OC | 60.6%
4 | COc1ccc(C2C=C(c3ccc(OC)c(OC)c3)N=C3SC=CN32)c(Br)c1 (stereo unspecified) | 57.6%
5 | CC(=O)OC1CCC2(C)C(=CC3C4CCC(=O)C4(C)CCC32)C1 (stereo unspecified) | 91%
6 | CC(C)(C)c1cc(C=Nc2cccc(C(F)(F)F)c2)c(O)c(C(C)(C)C)c1 | 90.1%
7 | Ic1ccc(Nc2nc3nonc3nc2Nc2ccc(I)cc2)cc1 | -50.2% (active)
8 | COc1ccc2c3c(ccc2c1)C(=O)/C(=C\O)CC3 | 75.1%
9 | O=C(O)CCCCNC(=O)c1ccccc1 | 101%
10 | O=S(=O)(O)c1cccc(Nc2ccc3ccccc3c2)c1 | 89.9%
11 | CN1CCN(c2ccc3nc(-c4ccc5nc(-c6ccc(C(F)(F)F)cc6)[nH]c5c4)[nH]c3c2)CC1 | 23.9%
12 | Cc1cc(Nc2nc(N3CCNCC3)nc3ccccc23)n[nH]1 | 106%
13 | CC1CN(CCCOC(=O)Nc2ccc(Cl)cc2)CCN1C(C)(C)C (stereo unspecified) | 96.1%
14 | CCCCNc1nnc(-c2cc(-c3cc4ccccc4o3)nn2-c2ccccc2)o1 | 86.5%
15 | C#CCOc1cccc(Nc2c(Cl)c(CCl)nc3ccc(Oc4ccccc4)cc23)c1 | 41.4%
16 | COc1ccc(Nc2nc(Nc3cc(C)[nH]n3)c3cc(OC)c(OC)cc3n2)cc1 | -50.5% [20 µM] (active)
17 | COC(=O)c1ccc2c(c1)nc(-c1ccc(O)c(OC)c1)n2-c1cc(C(C)(C)C)[nH]n1 | 103%
18 | CCCN1CCN(c2ccc3nc(-c4ccc5nc(-c6cc(OC)c(OC)c(OC)c6)[nH]c5c4)[nH]c3c2)CC1 | 97.4%
19 | CC(=O)OCC1CCCO1 (stereo unspecified) | 84.7%
20 | O=C(Nc1ccc2ncsc2c1)c1csc(Nc2ccc3[nH]ncc3c2)n1 | 9.68% (active)
21 | Clc1ccc2c(NCCCCNc3nc(N4CCCCC4)nc4ccccc34)ccnc2c1 | -69% (active)
22 | CCOC(=O)C1=CSC2=NC3=C(CCC/C3=C\c3cc(OC)c(OC)c(OC)c3)C(c3cc(OC)c(OC)c(OC)c3)N12 (stereo unspecified) | 51.5%
23 | CSC(=N\N=C\c1ccc(N(C)C)cc1)/N=C/N(C)C | 105%
24 | Cc1cc(O)cc2c1[C@H]1CC[C@]3(C)[C@@H](O)CC[C@H]3[C@@H]1C=C2 | 70.6%
25 | COc1ccc(C2CC(c3ccccc3)=NN2C(=O)c2cc(OC)c(OC)c(OC)c2)cc1O (stereo unspecified) | -29.3% (active)
26 | Nc1nc(Nc2ccccc2)c(C=Nc2ccccc2)c(=O)[nH]1 | 98.9%

Reference: PubChem BioAssay (NCI)
